ROCK2 blocker – inhibitors of human ROCK2 kinase, primary screen, biochemical, high-throughput, luminescence. purified ROCK2, Kinase-Glo ATP depletion luminescence. inhibition, % at 6 µM. 0.35% of 60,000 active. AID 604, 2007;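 active = inhibition above the screen-wide mean inhibition plus 3 SD, cut at about 18% in these data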
PKA inh – inhibitors of human PKA kinase activity, primary screen, biochemical, ATP-depletion luminescence, Kemptide substrate | 0.1% of 65,000 active | PKA Kemptide phosphorylation, Kinase-Glo ATP luminescence | AID 524, 2006 | inhibition, % at 6 µM | cAMP-dependent protein kinase catalytic subunit alpha (Homo sapiens), P17612;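 active = inhibition above the screen-wide mean inhibition plus 3 SD, cut at about 21% in these data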
DAT uptake mod – changed hDAT dopamine uptake under cocaine IC80, either direction, primary screen, cocaine antagonist project, cell-based, LLC-PK1 hDAT, [14C]-dopamine uptake, MLSMR | B-score at 10 µM | Sodium-dependent dopamine transporter (Homo sapiens), Q01959 | 1.3% of 110,000 active | LLC-PK1 hDAT cells, [14C]-dopamine uptake with cocaine IC80; actives deviate in either direction;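 active = Z score or B-score, a plate-position-corrected score, falls beyond the plate's 99.7% confidence bounds, in either direction; inactive = both scores lie inside the 99.7% bounds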
Target sequence (Q01959 whole entry, looked up): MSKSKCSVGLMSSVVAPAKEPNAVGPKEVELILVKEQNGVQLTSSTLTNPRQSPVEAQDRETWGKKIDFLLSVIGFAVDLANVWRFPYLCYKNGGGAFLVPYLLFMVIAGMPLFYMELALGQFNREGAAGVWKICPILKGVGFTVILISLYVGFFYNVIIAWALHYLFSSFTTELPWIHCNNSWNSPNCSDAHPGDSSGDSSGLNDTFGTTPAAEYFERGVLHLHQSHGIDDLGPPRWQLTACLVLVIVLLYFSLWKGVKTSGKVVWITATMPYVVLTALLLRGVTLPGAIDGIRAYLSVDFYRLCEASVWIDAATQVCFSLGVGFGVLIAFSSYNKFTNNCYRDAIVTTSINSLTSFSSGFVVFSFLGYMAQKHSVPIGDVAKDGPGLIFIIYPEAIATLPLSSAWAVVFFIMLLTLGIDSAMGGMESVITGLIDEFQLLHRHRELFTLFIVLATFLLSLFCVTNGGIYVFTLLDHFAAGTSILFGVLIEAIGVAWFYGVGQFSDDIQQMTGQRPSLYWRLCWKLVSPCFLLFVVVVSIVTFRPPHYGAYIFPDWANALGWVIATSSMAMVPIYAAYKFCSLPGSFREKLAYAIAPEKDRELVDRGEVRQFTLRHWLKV
D1 mod – D1 CRE-luciferase signal change, two-sided – cell-based, HEK293 D1, dopamine EC30, D1 allosteric modulator project, primary screen. D(1A) dopamine receptor (Homo sapiens), P21728. dopamine EC30 potentiation; actives deviate in either direction. B-score at 10 µM. 5.9% of 58,000 active. AID 641, 2007;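 active = luminescence count or its row- and column-corrected plate score outside the 99.7% band of the plate's sample wells, on either side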
D1 mod confirm – D1 receptor positive allosteric modulators, retest, confirmation, cell-based, HEK293 D1, CRE-luciferase, duplicate; shares compounds with D1 mod; 88% of 2,200 active; luminescence at 10 µM; dopamine EC30 potentiation; hits give high values;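 active = luminescence in either of two replicates above the same-plate mean plus 3 SD of the low-dose dopamine control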
D1 no dopamine – D1 receptor agonism without dopamine, confirmation, mechanism study for D1 allosteric modulator project, cell-based, HEK293 D1, CRE-luciferase, secondary assay 1 | luminescence at 10 µM | 0.8% of 1,900 active | luminescence, no dopamine; hits give high values | AID 646, 2007 | shares compounds with D1 mod; in the data active = luminescence above about 3900
Isoprot counter – alters isoproterenol CRE-luciferase response in HEK293 cells. shares compounds with D1 mod. HEK293 D1 CRE-luciferase, isoproterenol EC30 counter-screen. calls only at 10 µM. 63% of 2,200 active. AID 647;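 active = luminescence in either replicate above plate mean of wells with a partly effective reference agonist dose plus 3 SD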;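 note: isoproterenol raises cAMP through native beta-adrenoceptor Gs so signal bypasses D1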
Hits are given with their value; i = inactive; nt = not tested or not shown; + = active, no number. Many of the other results were omitted from the sample, so hits are more common in it than they were.

SMILES | ROCK2 blocker | PKA inh | DAT uptake mod | D1 mod | D1 mod confirm | D1 no dopamine | Isoprot counter
CCc1nc(NCc2ccco2)c2oc3ccccc3c2n1 | nt | i | i | 13.4 | i | nt | i
c1ccc(-c2nnc3ccc(N4CCC5(CC4)OCCO5)nn23)cc1 | i | i | i | 21 | 16736 | i | +
C=CCn1c(SCC(=O)Nc2sc(C)c(C)c2C(=O)OCC)nnc1-c1sc(N)nc1C | i | i | i | 2.7 | 10116 | i | i
Cc1cc(-c2ccccc2)nc2cc(C(N)=O)nn12 | i | i | i | 9.4 | 9500 | i | +
CC(C)Nc1nc(SCC(=O)Nc2ccccc2)nc(N2CCOCC2)n1 | i | i | i | 14 | 20560 | i | +
CC(C)(C)NC(=O)COc1ccc(CNCc2cccs2)cc1 | nt | nt | i | nt | nt | nt | nt
COc1cccc(C(=O)NCc2nnc(SCC(=O)Nc3nccs3)n2-c2ccccc2)c1 | i | i | i | i | nt | nt | nt
O=C(c1cccs1)N(Cc1ccccn1)Cc1ccco1 | i | i | i | 10 | 13228 | i | +
C[N+]1([O-])[C@@H]2Cc3cc4c(cc3[C@@H]1Cc1cc3c(cc12)OCO3)OCO4 (stereo not given in full) | nt | nt | i | nt | nt | nt | nt
CC(C)(C)C1CCc2onc(C(=O)Nc3cccnc3)c2C1 (stereo not given) | i | i | i | 10.5 | 19704 | i | +
COc1ccc(-c2csc(NCCc3nc4cc(Cl)c(Cl)cc4n3CCCO)n2)cc1 | nt | nt | i | nt | nt | nt | nt
CC(=O)c1cccc(NC(=O)N2CCC(c3nnc(SCC(N)=O)n3C)CC2)c1 | i | i | i | 3.3 | i | nt | i
COc1ccc(-c2cc(C(=O)N3CCOCC3)no2)cc1OC | i | i | i | 6 | 11468 | i | +
CCOC(=O)c1c(NC(N)=O)sc(C)c1C | i | i | i | 6.67 | 11700 | i | +
CC1CCCN(c2nc3c(c(=O)[nH]c(=O)n3C)n2CCSc2nc3ccccc3o2)C1 (stereo not given) | i | i | i | nt | nt | nt | nt
CC(Sc1nc(N(C)C)nc(N2CCOCC2)n1)C(=O)Nc1ccccc1 (stereo not given) | i | i | i | 4.8 | 9356 | i | +
COC(=O)c1[nH]c2ccc(Br)cc2c1NC(=O)CN1CCCc2ccccc21 | nt | nt | i | nt | nt | nt | nt
COc1ccccc1NC(=O)CSc1ccc2nnc(-c3cccnc3)n2n1 | i | i | i | 2.5 | i | i | i
CCN1CCN(Cc2nc3c(c(=O)n(C)c(=O)n3C)n2C(C)C(C)=O)CC1 (stereo not given) | nt | i | i | nt | nt | nt | nt
COc1ccc(-c2cc(C(F)(F)F)nc(SCC(=O)N3CC(C)OC(C)C3)n2)cc1OC (stereo not given) | i | i | i | 6.22 | 18852 | i | +
CCN1C(=O)c2cccc3c(S(=O)(=O)Nc4ncccc4C)ccc1c23 | i | i | i | 7.9 | 9156 | i | +
COc1ccc(C2=CC(c3ccc(OC)c(OC)c3)n3nnnc3N2)c(OC)c1 (stereo not given) | i | i | i | 9.3 | 15796 | i | +
CCc1nc(N(CC)CC)c2oc3ccccc3c2n1 | nt | i | i | 3.2 | i | nt | i
CCCCNC(=O)c1cc(-c2ccc(OC)cc2)on1 | nt | i | i | nt | nt | nt | nt
N#Cc1ccccc1Cn1c(=O)n(CCC(=O)NCc2ccco2)c(=O)c2ccccc21 | i | i | nt | i | nt | nt | nt
SMILES | ROCK2 blocker | PKA inh | DAT uptake mod | D1 mod | D1 mod confirm | D1 no dopamine | Isoprot counter
CCN1CCN(CCNC(=O)c2ccc(CS(=O)(=O)c3ccccc3C)o2)CC1 | i | i | i | i | nt | nt | nt
COc1ccc(CCNc2nnc(Sc3nnnn3-c3ccccc3)s2)cc1OC | i | i | i | 5.3 | 10264 | i | i
COc1ccc(S(=O)(=O)NCCc2csc(-c3cccnc3)n2)cc1 | nt | nt | i | nt | nt | nt | nt
COc1ccccc1C1(CC(=O)Nc2nccs2)CCOC(C(C)C)C1 (stereo not given) | nt | nt | i | nt | nt | nt | nt
N#CCc1c(C#N)c(N)nc(N2CCN(S(=O)(=O)c3ccccc3)CC2)c1C#N | i | i | i | 5.5 | 11684 | i | +
O=C(Nc1c(-c2ccccc2)nc2sccn12)c1ccccc1 | i | i | i | i | nt | nt | nt
Cc1ccc(-n2ncc(C#N)c2/N=C/N2CCOCC2)cc1 | i | i | i | 14 | 14372 | i | +
CCOc1ccc(/C(O)=C2/C(=O)C(=O)N(CCCn3ccnc3)C2c2cccs2)cc1Cl (stereo not given) | i | i | i | i | nt | nt | nt
O=C1C(=O)c2ccc(-c3ccccc3)cc2-c2ccccc21 | nt | nt | i | nt | nt | nt | nt
COC(=O)c1ccccc1NC(=O)c1ccc(NS(C)(=O)=O)cc1 | i | i | i | 8 | 9992 | i | +
COc1ccc(CN2C(=O)c3cccnc3C2Nc2ccc(OC)c(Cl)c2)cc1 (stereo not given) | i | i | i | 7.61 | 13912 | nt | +
Cc1nnc2ccc(N3CCC(C(N)=O)(N4CCCCC4)CC3)nn12 | i | i | nt | i | nt | nt | nt
COc1ccccc1NC(=O)N(Cc1ccc2c(c1)OCO2)Cc1nc2ccccc2c(=O)[nH]1 | i | i | i | 4.9 | 5620 | i | i
COc1ccc(C(=O)Nc2cc(OC)nc(OC)n2)cc1 | nt | nt | i | nt | nt | nt | nt
O=C(COc1ccccc1)NCc1nnc(SCC(=O)Nc2nccs2)n1-c1ccccc1 | i | i | i | 3.9 | i | i | i
CCC(C)n1cnc2c(c1=O)c1nc3ccccc3nc1n2-c1ccc2c(c1)OCCO2 (stereo not given) | i | i | nt | i | nt | nt | nt
CCOC(=O)c1oc2ccccc2c1CN1CCN(C(=O)c2ccccc2)CC1 | i | i | 2.8 | 6.95 | 17092 | i | +
C(=N\C(/N=C/c1ccco1)c1ccco1)/c1ccco1 | i | i | i | 8.8 | 17580 | i | i
CNc1nc(SCc2ccccc2)nc(N2CCOCC2)n1 | i | i | i | 11 | 24896 | i | +
CC(C(=O)OCC(=O)Nc1ccc(S(=O)(=O)N2CCCCC2)cc1)N1C(=O)c2ccccc2C1=O (stereo not given) | nt | nt | i | nt | nt | nt | nt
CCOC(=O)N1CCC(N2Cc3cccc(C(=O)NC(C)c4ccc5c(c4)OCCO5)c3C2=O)CC1 (stereo not given) | i | i | i | 2.41 | 8332 | i | i
CCn1ncc(/C=N/NS(=O)(=O)c2ccc(Cl)cc2)c1C | nt | nt | i | nt | nt | nt | nt
COc1ccc(C(=O)Oc2ccc(=O)n(-c3ccccc3)n2)cc1 | nt | nt | i | nt | nt | nt | nt
CCOc1nc(NCc2ccco2)nc(Nc2ccc(OC)cc2)n1 | i | i | i | 4.5 | 10436 | i | +
COc1ccc(S(=O)(=O)N2CCN(c3c(C)cccc3C)CC2)cc1OC | i | i | i | i | nt | nt | nt
COc1cc(-c2nn3c(-c4ccccc4)nnc3s2)cc(OC)c1OC | i | i | 2.7 | 3.3 | 14804 | i | +
CCN(CC)c1nc(N)c2c(N)nc3c(c2c1C#N)CC(c1ccccc1)O3 (stereo not given) | i | i | i | 3.58 | 6688 | i | i
CC1(C)Cc2nc3oc4c(NCc5ccccc5)ncnc4c3cc2CO1 | i | i | nt | i | nt | nt | nt
